Measurements taken from PubChem BioAssay AID743150 (Broad Institute, 2013).
Entries with a potency or affinity are not part of this list. Calls of active or inactive are those of the source. How the calls were made is not given here.

assay: cytotoxicity in OVCAR4 cells, dose response, cytotoxicity control for PAX8 inhibitor project, cell-based, plate reader, dry powder, SA11 (AID 743150); settings: series mostly up to 35 µM

Question: With `N#C[C@H]1N[C@H](CO)[C@@H]1c1ccc(C#Cc2ccccc2F)cc1` as the molecule, how does the outcome read?
Answer: The outcome was “inactive”.

Question: For `C[C@@H]1CN([C@H](C)CO)C(=O)CCCn2nncc2CO[C@H]1CN(C)Cc1ccc(Oc2ccccc2)cc1`, which outcome is on record?
Answer: The outcome was “inactive”.

Question: For `COc1cccc(C#Cc2ccc([C@@H]3[C@@H](C#N)N(C(=O)C4CCCCC4)[C@H]3CO)cc2)c1`, which outcome is on record?
Answer: The outcome was “inactive”.

Question: With `O=C(/C=C/c1ccccc1)Nc1cccc(C(=O)O)c1` as the molecule, how does the outcome read?
Answer: The outcome was “inactive”.

Question: Which outcome does the source give for `CC1(C)CC(=O)c2sc(NC(=O)CCS(=O)(=O)c3ccccc3)nc2C1` here?
Answer: The outcome was “inactive”.

Question: With `O=C1/C(=C/c2ccccc2F)SC(=S)N1CC(=O)N1CCCCC1c1cccnc1` (stereo not given) as the molecule, how does the outcome read?
Answer: Its outcome is “inactive”.

Question: With `CCCn1c(C)cc(C(=O)CN2C(=O)c3ccccc3S2(=O)=O)c1C` as the molecule, how does the outcome read?
Answer: The outcome was “inactive”.

Question: With `Cc1ccc(S(=O)(=O)Nc2ccc3c(c2)nc(CCN2CCCC2)n3C)cc1` as the molecule, how does the outcome read?
Answer: The outcome was “inactive”.

Question: For `N#C[C@@H]1[C@@H](c2ccc(-c3cccc(F)c3)cc2)[C@H](CO)N1C(=O)NC1CCCC1`, which outcome is on record?
Answer: Its outcome is “inactive”.

Question: For `COc1ccccc1C#Cc1ccc([C@H]2[C@@H](CO)N(C(=O)C3CCCC3)[C@H]2C#N)cc1`, which outcome is on record?
Answer: Its outcome is “inactive”.

Question: For `N#C[C@@H]1[C@@H](c2ccc(-c3ccccc3F)cc2)[C@@H](CO)N1C(=O)C1CCC1`, which outcome is on record?
Answer: The outcome was “inactive”.

Question: Which outcome does the source give for `C[C@@H]1CN([C@@H](C)CO)S(=O)(=O)c2ccc(C#C[C@@H](C)O)cc2O[C@H]1CN(C)Cc1ccc(-c2ccccc2)cc1` here?
Answer: The outcome was “inactive”.

Question: Which outcome does the source give for `CN(C)CCCN(C(=O)CCOc1ccccc1)c1nc2c(F)cccc2s1` here?
Answer: The outcome was “inactive”.

Question: Which outcome does the source give for `CCSCCc1nnc(NC(=O)Nc2cccc(C(F)(F)F)c2)s1` here?
Answer: Its outcome is “inactive”.

Question: With `C[C@H](CO)N1C[C@H](C)[C@@H](CN(C)Cc2ccc(C(F)(F)F)cc2)OCCCC[C@H](C)Oc2ccc(NS(=O)(=O)c3ccc(F)cc3)cc2C1=O` as the molecule, how does the outcome read?
Answer: The outcome was “inactive”.

Question: For `COc1cccc(C#Cc2ccc([C@@H]3[C@H](C#N)N(C(=O)c4ccccn4)[C@H]3CO)cc2)c1`, which outcome is on record?
Answer: The outcome was “inactive”.

Question: With `COc1ccc(S(=O)(=O)N2CCCCN3[C@H](CO)[C@H](c4ccc(C#CC(C)C)cc4)[C@H]3C2)cc1` as the molecule, how does the outcome read?
Answer: Its outcome is “inactive”.

Question: For `CCCC#Cc1ccc([C@@H]2[C@H](C#N)N(S(=O)(=O)c3cccc(F)c3)[C@H]2CO)cc1`, which outcome is on record?
Answer: The outcome was “inactive”.

Question: With `O=C(CN1C(=O)c2ccccc2S1(=O)=O)c1ccc(Cl)cc1Cl` as the molecule, how does the outcome read?
Answer: The outcome was “inactive”.

Question: For `O=C(CN1C(=O)c2ccccc2S1(=O)=O)c1ccccc1Cl`, which outcome is on record?
Answer: Its outcome is “inactive”.
